Reference: the OligoGym collection

Molecular target: TRPM3
Assay: pooled miR-30 sensor sort-seq; sequence = guide strand
Conditions: shRNA

Question: TTTGTCTTTCATATTGACCGAA was tested. Which sensor-assay potency score (higher = more potent) did it give?
Answer: Its sensor-assay potency score (higher = more potent) is -0.0309.

Question: How did the sensor-assay potency score (higher = more potent) turn out when TTGTTCTTGAACTCCAAGCTGA was run?
Answer: The sensor-assay potency score (higher = more potent) was -0.171.

Question: With TTTCTTGAGCTCATCATCGGTT as the sequence, how does the sensor-assay potency score (higher = more potent) read?
Answer: Its sensor-assay potency score (higher = more potent) is 0.21.

Question: TTTCTCATTCTGAAGCACGGAG was tested. Which sensor-assay potency score (higher = more potent) did it give?
Answer: Its sensor-assay potency score (higher = more potent) is -0.126.

Question: For TATTTTACCATCCTCTCGGGTC, which sensor-assay potency score (higher = more potent) is on record?
Answer: The sensor-assay potency score (higher = more potent) was -0.479.

Question: Which sensor-assay potency score (higher = more potent) does the source give for TTCTATACCACCTTTGTCTTTC here?
Answer: Its sensor-assay potency score (higher = more potent) is 0.0572.

Molecular target: TRPM6
Assay: as above
Conditions: shRNA

Question: With TAAAACTATGACTCCTAGCGAA as the sequence, how does the sensor-assay potency score (higher = more potent) read?
Answer: The sensor-assay potency score (higher = more potent) was -0.766.

Question: For TGTTCTTTTGACTTCTTCCTTG, which sensor-assay potency score (higher = more potent) is on record?
Answer: Its sensor-assay potency score (higher = more potent) is 0.00322.

Question: Which sensor-assay potency score (higher = more potent) does the source give for TAAATGTAACAGATGATCCAGT here?
Answer: Its sensor-assay potency score (higher = more potent) is 0.213.

Question: With TTGAGTAATTCTTCAACTCTTC as the sequence, how does the sensor-assay potency score (higher = more potent) read?
Answer: The sensor-assay potency score (higher = more potent) was -0.179.

Question: For TTGTATTGTAGAGCTCTTCCAG, which sensor-assay potency score (higher = more potent) is on record?
Answer: Its sensor-assay potency score (higher = more potent) is -0.0378.

Question: TATGTTATCACAGAGTTCCTGG was tested. Which sensor-assay potency score (higher = more potent) did it give?
Answer: The sensor-assay potency score (higher = more potent) was 0.658.

Question: TAATTCTTCAACTCTTCTGAGG was tested. Which sensor-assay potency score (higher = more potent) did it give?
Answer: Its sensor-assay potency score (higher = more potent) is -0.79.

Question: For TATAGATCAATTTTTGAGCAGC, which sensor-assay potency score (higher = more potent) is on record?
Answer: Its sensor-assay potency score (higher = more potent) is -0.262.

Question: TTGTTGTTGTTATACTTCCGGA was tested. Which sensor-assay potency score (higher = more potent) did it give?
Answer: The sensor-assay potency score (higher = more potent) was -0.714.

Question: With TAGAACTCATAGACTTTCCTGG as the sequence, how does the sensor-assay potency score (higher = more potent) read?
Answer: The sensor-assay potency score (higher = more potent) was 0.494.

Question: With TTGAGTGTTGTGAGCTTGCTGA as the sequence, how does the sensor-assay potency score (higher = more potent) read?
Answer: Its sensor-assay potency score (higher = more potent) is -0.408.

Question: Which sensor-assay potency score (higher = more potent) does the source give for TAAGTGAGCAATAGGCTCGTGC here?
Answer: Its sensor-assay potency score (higher = more potent) is -0.42.

Molecular target: TRPV1
Assay: as above
Conditions: shRNA

Question: Which sensor-assay potency score (higher = more potent) does the source give for ATGCTCGTCACAAACTTCGTGT here?
Answer: The sensor-assay potency score (higher = more potent) was -0.192.

Question: Which sensor-assay potency score (higher = more potent) does the source give for TAGTAGAGCATGTTGGTCCAGC here?
Answer: Its sensor-assay potency score (higher = more potent) is -0.185.

Question: How did the sensor-assay potency score (higher = more potent) turn out when TTGAAGTAGAAGATGCGCTTGA was run?
Answer: The sensor-assay potency score (higher = more potent) was 0.616.

Question: Which sensor-assay potency score (higher = more potent) does the source give for TTGGTGTTCCAGGTGGTCCAGT here?
Answer: The sensor-assay potency score (higher = more potent) was -0.829.

Question: With TTAAGGAAGCTCTTCTCCGTGT as the sequence, how does the sensor-assay potency score (higher = more potent) read?
Answer: The sensor-assay potency score (higher = more potent) was -0.306.

Question: For ATGTAGACAAACATGAAACGGC, which sensor-assay potency score (higher = more potent) is on record?
Answer: The sensor-assay potency score (higher = more potent) was -0.484.

Question: How did the sensor-assay potency score (higher = more potent) turn out when TAACTCGGAAATAGTCTCCAGT was run?
Answer: The sensor-assay potency score (higher = more potent) was 0.133.

Question: With TTGTCTGTGAGGTGCTTCTTGC as the sequence, how does the sensor-assay potency score (higher = more potent) read?
Answer: The sensor-assay potency score (higher = more potent) was -0.584.

Question: With TAGTAGCTGTCCGTGTAGCTGG as the sequence, how does the sensor-assay potency score (higher = more potent) read?
Answer: Its sensor-assay potency score (higher = more potent) is -0.744.

Question: With TTGAGCAGGAGGATGTAGGTGA as the sequence, how does the sensor-assay potency score (higher = more potent) read?
Answer: Its sensor-assay potency score (higher = more potent) is 1.19.

Question: Which sensor-assay potency score (higher = more potent) does the source give for TAGCTGTCCGTGTAGCTGGCGT here?
Answer: The sensor-assay potency score (higher = more potent) was -0.712.

Question: How did the sensor-assay potency score (higher = more potent) turn out when TCGCAGATAAACTTCCTCGGGC was run?
Answer: The sensor-assay potency score (higher = more potent) was 0.131.

Molecular target: TSC1
Assay: as above
Conditions: shRNA

Question: TAGCTGTCCAACACTGTCCGGG was tested. Which sensor-assay potency score (higher = more potent) did it give?
Answer: The sensor-assay potency score (higher = more potent) was -0.0259.

Question: How did the sensor-assay potency score (higher = more potent) turn out when TAGATATTGCAGCTTCTTCTTT was run?
Answer: The sensor-assay potency score (higher = more potent) was -0.827.

Question: With TATCTTTTTCAATACTATCTTC as the sequence, how does the sensor-assay potency score (higher = more potent) read?
Answer: The sensor-assay potency score (higher = more potent) was -0.463.

Question: Which sensor-assay potency score (higher = more potent) does the source give for TATTTAACAACATCAGCCGAGA here?
Answer: The sensor-assay potency score (higher = more potent) was -0.654.

Question: For TAGCATGGTTATCAACACCAAG, which sensor-assay potency score (higher = more potent) is on record?
Answer: The sensor-assay potency score (higher = more potent) was -0.952.

Question: With TTCTCTTGTAACTTCAACTGAT as the sequence, how does the sensor-assay potency score (higher = more potent) read?
Answer: The sensor-assay potency score (higher = more potent) was 0.432.

Question: How did the sensor-assay potency score (higher = more potent) turn out when TTCCAGGTAATAATCCACCAAG was run?
Answer: The sensor-assay potency score (higher = more potent) was -1.16.

Question: How did the sensor-assay potency score (higher = more potent) turn out when TAGATATTTCTTCTGTTCCAAA was run?
Answer: Its sensor-assay potency score (higher = more potent) is -1.26.

Question: For ATATTTAACAACATCAGCCGAG, which sensor-assay potency score (higher = more potent) is on record?
Answer: The sensor-assay potency score (higher = more potent) was 0.191.

Question: With TGAACTTGCACTCAGACCCTGG as the sequence, how does the sensor-assay potency score (higher = more potent) read?
Answer: The sensor-assay potency score (higher = more potent) was -0.099.
